Screening data: PubChem, Broad Institute
In the library only some 6.7% were active in any assay of this set; here they are far more common.
T cruzi growth-1: T. cruzi proliferation inhibition; T. cruzi beta-gal in NIH3T3, GalScreen luminescence, 90 h; inhibition, % at 8.34 µM; 5.9% of 77,000 active;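 active means mean inhibition above about 93%, with at least 55% of replicates each passing it, limit read from the data, passing the limit was not always enough; inconclusive means only one of those two conditions holds; inactive means neither condition holds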
C diff HTS: blocks growth of Clostridium difficile | Clostridium difficile clinical isolate growth, OD600, 24 h; active compounds read low | growth activity, negative = inhibition, % at 16 µg/mL (by protocol) | 0.25% of 86,000 active | AID 1259249;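 active means mean growth activity at or below -80% and every replicate also at or below -80%; inconclusive means mean at or below -80% but some replicate above -80%; inactive means mean growth activity above -80%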;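 further: 0% = DMSO wells and -100% = levofloxacin 16 µg/mL wells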
Pf Dd2 inh: blocks growth of Plasmodium falciparum Dd2 parasites; P. falciparum Dd2 growth, SYBR Green, 72 h; active compounds read low; activity change, % at 10 µM; 2.3% of 94,000 active; AID 1159554; in the data active means activity change below about -80%; inconclusive means no clear call, values can overlap the other calls
T cruzi growth-2: Trypanosoma cruzi proliferation inhibition; shares compounds with T cruzi growth-1; T. cruzi beta-gal in NIH3T3, GalScreen luminescence, 90 h; inhibition, % at 8.35 µM; 72% of 5,600 active; AID 651739;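 active means mean replicate inhibition above about 95% and at least 55% of replicates individually reaching it, limit read from the data; inconclusive means only one of the two criteria is met; inactive means neither criterion is met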
T cruzi growth-3: blocks T. cruzi growth in NIH3T3 host cells | inhibition, % at 2.09 µM | 21% of 5,600 active | shares compounds with T cruzi growth-1 | T. cruzi beta-gal in NIH3T3, GalScreen luminescence, 90 h;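 active means mean inhibition above about 95%, with at least 55% of replicates also reaching it, limit read from the data; inconclusive means meets just one of the two conditions; inactive means meets neither condition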;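 further: plate controls were neutral control median for no effect and positive control median for full effect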
NIH3T3 tox: cytotoxicity in mouse NIH/3T3 fibroblasts; shares compounds with T cruzi growth-1; AID 651742; cytotoxicity (signal decrease), % at 8.35 µM; NIH/3T3 viability, CellTiter-Glo ATP luminescence, 90 h; 14% of 5,600 active;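 active means mean signal decrease across replicates above about 35% based on untreated-well scatter, with enough replicates individually passing, limit read from the data; inconclusive means no rule stated though some were filed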;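 further: 0% = median of neutral control wells and 100% = median of positive control wells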
NIH3T3 tox 2: NIH/3T3 (mouse) viability loss; shares compounds with T cruzi growth-1; NIH/3T3 viability, CellTiter-Glo ATP luminescence, 90 h; inhibition, % at 24.9 µM; 56% of 5,600 active; AID 651744;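 active means mean loss of cell viability signal at or above a set limit, and enough replicates individually reaching it; inconclusive means meets only the mean limit or only the replicate share; inactive means meets neither condition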;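 further: 0% = median of neutral control wells and 100% = median of positive control wells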
An asterisk follows results filed as active; ? = inconclusive; . = no result shown.

SMILES	T cruzi growth-1	C diff HTS	Pf Dd2 inh	T cruzi growth-2	T cruzi growth-3	NIH3T3 tox	NIH3T3 tox 2
COCC(=O)Nc1ccc2c(c1)OC[C@H](C)N(Cc1cc(F)ccc1F)C[C@@H](C)[C@H](OC)CN(C)C2=O	97*	.	9	97*	31	-7	16
C[C@@H]1CN([C@H](C)CO)C(=O)c2cc(NC(=O)Nc3cccc4ccccc34)ccc2O[C@@H](C)CCCCO[C@H]1CN(C)Cc1ccccc1	111*	59	?	92	105*	34	107*
CC(C)CC#Cc1cnc2c(c1)C(=O)N([C@H](C)CO)C[C@@H](C)[C@@H](CN(C)Cc1cccc(F)c1)O2	?	0	-42	104*	50	18	61*
CO[C@H]1CN(C)C(=O)c2ccc(NC(=O)NC(C)C)cc2OC[C@@H](C)N(Cc2ccccn2)C[C@@H]1C	100*	.	-40	60	-42	15	7
Cc1ccccc1S(=O)(=O)N1C[C@@H](O)COC[C@H]2O[C@H](CC(=O)N3CCC(Cc4ccccc4)CC3)CC[C@@H]21	41	2	-28	.	.	.	.
CCCC#Cc1ccc([C@H]2[C@@H](CO)N(C(=O)C3CCCC3)[C@H]2C#N)cc1	105*	0	25	116*	11	-4	28*
C[C@@H]1CN([C@@H](C)CO)S(=O)(=O)c2ccc(-c3ccc(C(=O)N(C)C)cc3)cc2O[C@@H]1CN(C)C(=O)Nc1ccccc1F	.	-1	-4	.	.	.	.
C[C@@H]1CCCCO[C@@H](CN(C)CC2CC2)[C@H](C)CN([C@H](C)CO)C(=O)c2cc(NC(=O)Nc3ccccc3)ccc2O1	86	.	-35	.	.	.	.
C[C@@H]1CN([C@@H](C)CO)C(=O)c2cc(NC(=O)NC3CCCCC3)ccc2O[C@@H](C)CCCCO[C@H]1CN(C)C(=O)c1ccccc1	-54	-6	0	.	.	.	.
OC[C@@H]1[C@H](c2ccc(C#Cc3ccccc3)cc2)[C@H]2CN(Cc3cncnc3)CCCCN12	119*	2	-50	98*	102*	37*	102*
C[C@@H]1CN([C@H](C)CO)C(=O)c2cc(NS(C)(=O)=O)ccc2O[C@@H](C)CCCCO[C@H]1CN(C)S(=O)(=O)c1ccc(F)cc1	43	-2	-32	.	.	.	.
C[C@H]1CN([C@@H](C)CO)C(=O)c2cccc(NC(=O)c3cnccn3)c2O[C@@H]1CN(C)Cc1ccc(Cl)c(Cl)c1	109*	18	-8	84	-3	-11	50*
CN1CCN(C(=O)C[C@H]2C[C@H]3c4cc(NC(=O)Nc5ccc(C(F)(F)F)cc5)ccc4O[C@H]3[C@H](CO)O2)CC1	-12	0	-58	.	.	.	.
CC(C)CC#Cc1ccc2c(c1)O[C@@H](CN(C)Cc1cncnc1)[C@H](C)CN([C@H](C)CO)S2(=O)=O	52	-11	-34	.	.	.	.
CC(C)NC(=O)N(C)C[C@H]1Oc2cc(Br)ccc2S(=O)(=O)N([C@@H](C)CO)C[C@@H]1C	-10	-1	10	.	.	.	.
CN(C)C(=O)c1cccc(-c2ccc3c(c2)[C@H]2[C@H](CCN2C(=O)c2ccccc2)[C@@H](CO)N3C)c1	102*	12	-75	100*	72	9	-5
COc1ccc(C#Cc2ccc3c(c2)O[C@H](CN(C)C(=O)CN2CCOCC2)[C@@H](C)CN([C@@H](C)CO)S3(=O)=O)cc1	.	1	-29	.	.	.	.
O=C(NCC1CCCCC1)[C@@H]1[C@@H](CO)[C@@H]2Cn3c(cccc3=O)[C@H]1N2C(=O)c1cccnc1	-113	6	.	.	.	.	.
CC(C)C#Cc1ccc([C@H]2[C@@H](C#N)N(C(=O)c3cccc(F)c3)[C@@H]2CO)cc1	98*	0	-35	99*	108*	4	38
CCc1cnc(N2[C@H](CO)[C@@H](c3ccccc3)[C@@H]2C#N)s1	2	8	-2	.	.	.	.
C[C@H](NC(=O)C[C@@H]1CC[C@H](NC(=O)C2CC2)[C@@H](CO)O1)c1ccccc1	.	1	4	.	.	.	.
C[C@H](CO)N1C[C@H](C)[C@@H](CN(C)Cc2ccccc2F)Oc2cc(C#CCN(C)C)ccc2S1(=O)=O	105*	-4	-60	105*	67	55*	104*
CN1c2ccc(Br)cc2[C@@H]2[C@@H](CCN2S(=O)(=O)c2cccc(F)c2)[C@H]1CO	?	-3	29	106*	28	15	35*
COC(=O)C[C@H]1C[C@@H]2c3cc(NS(=O)(=O)c4ccc(OC)cc4)ccc3O[C@@H]2[C@@H](CO)O1	-3	-2	-10	.	.	.	.
C[C@@H]1CN([C@H](C)CO)C(=O)c2cc(NS(=O)(=O)c3ccc(F)cc3)ccc2O[C@H]1CN(C)S(=O)(=O)c1ccccc1	3	1	8	.	.	.	.
SMILES	T cruzi growth-1	C diff HTS	Pf Dd2 inh	T cruzi growth-2	T cruzi growth-3	NIH3T3 tox	NIH3T3 tox 2
CCCC(=O)Nc1ccc2c(c1)C(=O)N(C)[C@H]1CC[C@@H](CC(=O)NCc3ccccc3)O[C@H]1CO2	-21	-5	-11	.	.	.	.
CNC(=O)C[C@H]1CC[C@H]2[C@@H](COc3ccc(NC(=O)c4ccc5c(c4)OCO5)cc3C(=O)N2C)O1	50	-3	-6	.	.	.	.
O=C(C[C@H]1CC[C@H]2[C@@H](COC[C@@H](O)CN2Cc2cc(F)ccc2F)O1)N[C@H]1CCN(Cc2ccccc2)C1	158*	0	-64	86	52	-13	3
CCCNC(=O)N1CC2(CN(C(=O)COC)C2)c2c(n(C)c3cc(OC)ccc23)[C@H]1CO	.	72	1	.	.	.	.
C[C@H]1CCCCO[C@H](CN(C)C(=O)Nc2ccc3c(c2)OCO3)[C@@H](C)CN([C@@H](C)CO)C(=O)c2cc(NC(=O)Nc3ccc(F)cc3)ccc2O1	72	-3	-65	.	.	.	.
N#C[C@@H]1[C@H](c2ccc(-c3ccc(F)cc3)cc2)[C@@H](CO)N1c1nc(-c2ccccc2)cs1	.	-6	-21	.	.	.	.
COc1ccc2c3c([nH]c2c1)[C@@H](CO)N(CC1CCOCC1)CC31CN(C(=O)C2CCOCC2)C1	.	-1	40	.	.	.	.
CCC(=O)N1CC2(CN(C(=O)Cc3ccccc3)C2)c2c(n(C)c3cc(OC)ccc23)[C@@H]1CO	.	2	-37	.	.	.	.
COCC(=O)N1CCC2(CC1)CN(Cc1cccc(Cl)c1)[C@H](CO)c1[nH]c3cc(OC)ccc3c12	.	1	-71	.	.	.	.
O=C(Nc1ccc(C(F)(F)F)cc1)N[C@H]1CC[C@H](CCNC(=O)c2ccccc2F)O[C@H]1CO	5	1	-12	.	.	.	.
